In the library only some 10% were active in any assay of this set; here they are far more common.
HP1b binding inh: HTS for Inhibitors of HP1-beta Chromodomain Interactions with Methylated Histone Tails. Chromobox protein homolog 1 (Homo sapiens), P83916. AlphaScreen HP1-beta / biotin-H3K9me3 peptide binding. Potency, µM (highest dose often 114 µM), for inactives: at the highest dose activity change, negative = inhibition, actives largely listed as inhibitors. 0.56% of 390,000 active; further: potency means the concentration at half of the fitted maximal effect; nearly all actives have a fitted effect of over 70% in size
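AlphaScreen: HP1-beta (50 nM) preformed 30 min with biotin-H3(1-18)K9me3 peptide (50 nM) in PBS pH 7.4, 0.01% Tween-20. Compound added for 30 min at RT, then streptavidin donor/nickel chelate acceptor beads (10 ug/mL) for 30 min.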
Six1-Eya2 inh: qHTS Assay for Inhibitors of the Six1/Eya2 Interaction; 0.56% of 360,000 active; AID 651725, 2012; activity change, % (test concentration not listed); AlphaScreen GST-Six1/His-Eya2 binding, biochemical; active compounds read low; in the data active means activity change below about -65%; inconclusive means mostly about -30% to -63%; further: on the % scale 0 is the no-effect control and ±100 the full control effect
Target sequence (O00167 whole entry, looked up): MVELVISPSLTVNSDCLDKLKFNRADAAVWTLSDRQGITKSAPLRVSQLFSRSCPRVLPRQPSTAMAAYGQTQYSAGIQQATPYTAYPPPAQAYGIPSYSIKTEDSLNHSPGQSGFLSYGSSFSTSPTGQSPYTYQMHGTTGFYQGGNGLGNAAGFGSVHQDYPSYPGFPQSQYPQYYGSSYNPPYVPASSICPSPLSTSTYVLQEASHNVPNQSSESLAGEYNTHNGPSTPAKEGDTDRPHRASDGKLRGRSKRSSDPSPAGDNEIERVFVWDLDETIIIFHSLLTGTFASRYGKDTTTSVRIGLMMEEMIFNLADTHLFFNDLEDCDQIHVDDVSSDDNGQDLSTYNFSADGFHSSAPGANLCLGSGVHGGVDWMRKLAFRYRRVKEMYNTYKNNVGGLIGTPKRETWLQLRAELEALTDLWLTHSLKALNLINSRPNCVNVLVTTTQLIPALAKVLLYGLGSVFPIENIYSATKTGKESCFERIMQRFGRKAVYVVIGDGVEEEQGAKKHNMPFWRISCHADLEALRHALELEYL
Target sequence (Q15475 whole entry, looked up): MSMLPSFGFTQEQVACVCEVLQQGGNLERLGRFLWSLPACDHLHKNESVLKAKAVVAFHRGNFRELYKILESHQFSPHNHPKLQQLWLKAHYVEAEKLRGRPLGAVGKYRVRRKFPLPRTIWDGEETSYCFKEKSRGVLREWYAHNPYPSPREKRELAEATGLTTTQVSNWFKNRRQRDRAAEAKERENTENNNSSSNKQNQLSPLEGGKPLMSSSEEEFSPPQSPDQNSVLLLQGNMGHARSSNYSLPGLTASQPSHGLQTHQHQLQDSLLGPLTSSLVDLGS
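AlphaScreen with GST-Six1 and His-Eya2 (5X mix: 250 nM and 500 nM), glutathione donor and nickel acceptor beads; buffer 50 mM Tris pH 8.0, 300 mM NaCl, 1 mM TCEP; 1 h at 37 C in the dark.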
JMJD2A Tudor: qHTS Assay for Inhibitors of JMJD2A-Tudor Domain. AlphaScreen JMJD2A-Tudor / H3K4me3 peptide binding. Potency, µM (doses to about 114 µM), without a hit: at the highest dose activity change, negative = inhibition, hits mostly inhibitors. 4.4% of 390,000 active. AID 504339, 2011; further: potency means the concentration at half of the fitted maximal effect; on the % scale 0 is the no-effect control and ±100 the full control effect; nearly all actives have a fitted effect of over 50% in size
CtBP-E1A inh: qHTS Assay for Inhibitors of the CtBP/E1A Interaction; 0.49% of 340,000 active; activity change, % (concentration not given with the values); AID 651724, 2012; AlphaScreen GST-E1A/His-CtBP binding, 1536-well; active compounds read low; CtBP / adenovirus E1A interaction (AlphaScreen); in the data active means activity change below about -65%; inconclusive means mostly about -30% to -63%; further: on the % scale 0 is the no-effect control and ±100 the full control effect
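AlphaScreen with 125 nM GST-E1A and 125 nM His-CtBP (5X stocks) in Tris pH 8.0, 300 mM NaCl, BSA, Tween 20, TCEP. Compounds preincubated 2 h at 37 deg C, then glutathione donor/nickel acceptor beads added for 1 h at 37 deg C in dark.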
BAZ2B inh: qHTS Assay for Inhibitors of BAZ2B | 4.4% of 360,000 active | Potency, µM (highest dose often 114 µM), for the others: at the highest dose activity change, negative = inhibition, usual class: inhibitors | Bromodomain adjacent to zinc finger domain protein 2B (Homo sapiens), Q9UIF8 | AlphaScreen BAZ2B-H3K14Ac peptide displacement; further: potency means the concentration at half of the fitted maximal effect; on the % scale 0 is the no-effect control and ±100 the full control effect; nearly all actives have a fitted effect of over 60% in size
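Multi-concentration screen (max 110 uM) measuring displacement of acetylated histone H3 peptide from BAZ2B by AlphaScreen, using 50 nM protein, 50 nM peptide and 10 ug/mL streptavidin donor plus Ni-chelate acceptor beads.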
G9a block: qHTS Assay for Inhibitors of Histone Lysine Methyltransferase G9a; Histone-lysine N-methyltransferase EHMT2 (Homo sapiens), Q96KQ7; AID 504332, 2011; 8.8% of 350,000 active; G9a H3K9 monomethylation, AlphaScreen, 2 h; Potency, µM (doses to about 102 µM), for the others: at the top dose activity, negative = inhibition, hits mostly inhibitors; further: potency means the concentration at half of the fitted maximal effect; on the % scale 0 is the no-effect control and ±100 the full control effect; nearly all actives have a fitted effect of over 75% in size
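Signal arises when biotinylated H3K9 peptide, once monomethylated, bridges streptavidin donor and antibody-captured acceptor beads. Enzyme at 20 nM was preincubated 15 min with test compounds; peptide 500 nM and SAM 20 uM then reacted for 2 h.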
Numbers without * were called inactive; ? = inconclusive; . = not tested or not shown; [ ] = remark or other dose. Unless noted, the call rests on the fitted dose curve; in most records, active means well fitted inhibition curve with a large enough effect; inconclusive means small, poorly fitted or top-dose-only effect; inactive means no such curve, though single readings can be large or run the other way.

SMILES	HP1b binding inh	Six1-Eya2 inh	JMJD2A Tudor	CtBP-E1A inh	BAZ2B inh	G9a block
CC1CCC(NC(=O)C2CCN(S(=O)(=O)c3ccc4nc5c(c(C(=O)O)c4c3)CC(C)CC5)CC2)CC1 (centres undefined)	17%	-5	-6%	.	-16%	50µM*
O=C(Nc1ccccc1)c1cc([N+](=O)[O-])ccc1NCc1cccnc1	-9%	-15	?	.	-12%	?
Cc1c(NC(=S)N/N=C/c2ccc(N(C)C)cc2)c(=O)n(-c2ccccc2)n1C	-28%	-10	-33%	-1	-11%	9%[59 µM]
CC(C)N(CCNCC(O)COc1ccc(C(C)(C)c2ccccc2)cc1)C(C)C (centres undefined)	-14%	4	5.6µM*	6	50µM*	20µM*
COCCn1c(NC(=S)NC(=O)C2CC2)cc(=O)[nH]c1=O	12%	-26	1µM*	-15	?	?
CC(=O)N(c1ccccc1)C(C(=O)c1ccccc1)c1ccccc1 (centres undefined)	11%[57 µM]	-2	-8%	-6	.	.
CC1CCCCN1C(=O)CNCC1CCCO1 (centres undefined)	?	4	0.89µM*	-1	-15%	2%
CCOc1ccc(NC(=O)CC2CC(C)(C)OC2=O)cc1 (centres undefined)	-15%	-1	-2%[11.4 µM]	1	-1%	-3%[59 µM]
Cc1ccc(OCC(=O)Nc2ccc(N(C)C)cc2)cc1	?	-20	?	-6	-4%	8.9µM*
CC(=O)c1ccc(NC(=O)CC(NCCC2=CCCCC2)C(=O)O)cc1 (centres undefined)	-15%	7	13µM*	6	-6%	?
Cn1cccc1C(=O)N1CCC2(CCCN(C(=O)Nc3cccc(C#N)c3)C2)CC1	.	.	.	.	.	-8%[12.7 µM]
CCOC(=O)C1CCN(C(=O)Cn2cnc3sc(C)c(S(=O)(=O)N4CCCCC4)c3c2=O)CC1	32%	-24	-2%	-2	6%	50µM*
O=S(=O)(c1ccc2c(c1)OCCO2)N1CCN(CCc2ccccc2)CC1	-16%	.	?	.	.	.
Cc1cccc(OCCNc2cc(N3CCN(CCO)CC3)ccc2[N+](=O)[O-])c1	-28%	?	?	21	?	45µM*
Cc1sc2nc(-c3cccnc3)[nH]c(=O)c2c1-c1ccccc1	-12%	-4	-17%	-1	.	11µM*
CCN1CCN(C(=S)c2ccc([N+](=O)[O-])cc2)CC1	-34%	-1	?	-12	4%	10µM*
O=C(O)c1cccc(Nc2nc3ccccc3nc2NS(=O)(=O)c2cccs2)c1	37%	-4	-15%	.	-5%[57.1 µM]	45µM*
O=c1[nH]c(/C=C/c2ccc(Cl)cc2Cl)c([N+](=O)[O-])c(=O)[nH]1	6%	-2	-21%	.	56µM*	?
CCOC(=O)c1cc(S(=O)(=O)Nc2ccc(OC)c(Cl)c2)[nH]n1	12%[57 µM]	.	-34%	.	56µM*	8.9µM*
CC(=O)Nc1ccc(C2Nc3c(C)cc(C)cc3-c3cc(C)nn32)cc1 (centres undefined)	17%	.	-31%	.	-33%	-18%[59 µM]
Cc1ccc(C)c(-c2nn(-c3cc(N4CCN(CCO)CC4)ccc3[N+](=O)[O-])c(=O)c3ccccc23)c1	?	-24	35µM*	-17	45µM*	40µM*
C=CCn1cccc(C(=O)Nc2ccc(N(C)C)cc2)c1=O	-21%	-17	?	-18	-27%	13µM*
O=C(O)C(=O)/C(=C\c1cccc2ccccc12)c1ccc2ccccc2n1	43%	3	-18%	5	4%	8%
Cc1cc(C(=O)CSc2nncs2)c(C)n1-c1ccc2c(c1)OCO2	?	-13	?	0	45µM*	?
CC(C)C(=O)O/N=C(\N)c1ccccn1	17%	3	-3%	11	4%	-26%[59 µM]
SMILES	HP1b binding inh	Six1-Eya2 inh	JMJD2A Tudor	CtBP-E1A inh	BAZ2B inh	G9a block
CCCN(CCC)CCNC(=O)CCC(=O)Nc1ccc2nc(N3CCN(C)CC3)cc(C)c2c1	18%	1	-12%	6	-14%	?
CCOC(=O)CNC(=O)CSc1nc(-c2ccccc2)ns1	-24%	17	-12%	22	-5%	10µM*
O=C(/C=C/c1ccco1)Nc1ccc(F)cc1	?	.	?	.	?	-24%[12.7 µM]
CCOC(=O)c1c(S(=O)(=O)N(C)Cc2ccco2)c(C)n(C)c1C	7%	0	-26%	-16	?	18%[0.0925 µM]
COc1ccc(-c2ccc(C(=S)N3CCN(C(C)=O)CC3)o2)cc1	?	-12	?	-3	?	6.3µM*
CCOC(=O)c1c(CN2CCN(c3ccccc3)CC2)oc2ccc(O)cc12	-2%	-24	?	-13	?	40µM*
CNS(=O)(=O)c1cn(CC(=O)Nc2ccc(C(C)=O)cc2)cc1S(=O)(=O)NC	31%	.	1%	.	-13%	-1%[59 µM]
COc1ccc(CN(CCCN2CCOCC2)C(=O)Nc2cccc(Cl)c2)cc1OC	-4%	-11	-17%	-5	-34%	-7%[59 µM]
CCOC(=O)c1nc(Nc2ccc(OC)cc2)c2ccccc2n1	39%	-26	-11%	?	4%	13%[2.33 µM]
Cc1cc(NC(=O)CSc2sc3c(O)cc(=O)[nH]c3c2C#N)ccc1Br	7%	-10	-19%	-1	79µM*	35µM*
O=C(Nc1ccc(Cl)cc1)C1C2C=CC3(O2)C1C(=O)N(CCCN1CCCCC1)C3C(=O)NC1CCCCC1 (centres undefined)	11%	7	-5%	5	1%	50µM*
CC1(C)Cc2cccc(OCC(=O)NCCOc3ccccc3)c2O1	-15%	10	20µM*	7	-15%	-2%[59 µM]
COc1ccc(C(O)(CCN2CCCCC2)C2CCCCC2)cc1 (centres undefined)	28%	4	-13%	3	-1%	50µM*
CCc1ccc(CN(Cc2ccco2)c2cnc(S(C)(=O)=O)nc2C(=O)Nc2c(C)cccc2C)cc1	17%	.	?	.	?	?
Cc1ccc(SC(CC(=O)c2ccc(C)cc2)C(=O)O)cc1 (centres undefined)	56%	12	8%	-3	31%	-5%[59 µM]
C=CCn1cccc(C(=O)Nc2ccc(Cl)cc2)c1=O	46%	2	14%	-4	9%	10%
Cc1ccc(C(=O)Nc2c(C)nc3ccccn3c2=O)cc1C	12%[57 µM]	.	-15%	.	2%	2%[59 µM]
CCc1nnc(SCC(=O)Nc2ccc(Cl)cc2F)c2cc3occc3n12	31%	.	-15%	.	-38%	-26%[59 µM]
CCN(CC)C(=O)C1=C(C)N(Cc2ccc(OC)cc2)C(=O)C(CC(=O)NCCN2CCOCC2)C1 (centres undefined)	.	-17	.	6	.	.

High-throughput results deposited in PubChem by National Center for Advancing Translational Sciences (NCATS).
